TTR transcr act – TTR transcription activation, primary screen. SH-SY5Y TTR promoter Gaussia luciferase, luminescence; 100% = recombinant luciferase protein wells. activation, % at 16.7 µM. 1.3% of 92,000 active;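 active means activation above the mean of all tested compounds plus 3 SD, cut at about 9.5% in these data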;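 further: cells exposed to compounds for one day before reading; 0% = median of all test compound wells on the plate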
HuH7 TTR inh – counter-screen for TTR activators: TTR transcription inhibitors in HuH7 cells; shares compounds with TTR transcr act; HuH7 TTR promoter-Gaussia luciferase reporter, luminescence; inhibition, % at 16.7 µM; 4% of 1,100 active;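 active means average inhibition above the solvent-only control wells' mean plus 3 SD, cut at about 15% in these data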;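 further: 0% = cells with DMSO only and 100% = cells with inhibitor control FD; inhibitors lower well luminescence so higher value means more inhibition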
TTR up confirm – confirmation of human transthyretin transcription activators; 1,100 tested, under 10 active; activation, % at 16.7 µM; SHSY5Y TTR promoter Gaussia luciferase, luminescence; 100% = purified Lucia enzyme wells, no cells; shares compounds with TTR transcr act; AID 1117280;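 active means mean activation above a set limit taken from the earlier primary screen, cut at about 11% in these data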;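 further: 0% = DMSO-treated cells and 100% = recombinant Lucia luciferase without cells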
* = called active by the depositor. The full list was thinned out, with hits kept by preference.

SMILES	TTR transcr act	others
CC(C)CN(CCCNC(=O)CN1C(=O)COc2ccc(S(=O)(=O)N3CCC(C)CC3)cc21)CC(C)C	-0.4
CCOC(=O)c1c(CN2CCCCC2)oc2ccc(OC)cc12	-1.0
CN(C(=O)[C@@H](C1CC1)[C@@H](O)c1ccc(Cl)cc1)c1ccccc1	-2.2
O=C1CCCN2N=C(SCC(=O)Nc3ccc([N+](=O)[O-])cc3)SC2=N1	32.1*	HuH7 TTR inh=-9.7;TTR up confirm=-0.6
COC(=O)[C@@H]1N=C(c2ccc(OC)cc2)O[C@]12C(=O)N(Cc1cn(Cc3ccccc3)nn1)c1cccc(Cl)c12	-0.2
COCCCNC(=O)c1cccs1	16.1*	HuH7 TTR inh=-8.5;TTR up confirm=1.2
CCc1ccc(CCNC(=O)OC2CC3CC2[C@H]2CCCCN2C3)cc1 (some centres undefined)	2.8
NC(=O)c1ccc2c(=O)n3c(-c4cccs4)csc3nc2c1	2.1
COc1ccc2c(C(c3ccccc3O)C3CCCN3S(=O)(=O)c3ccc(C)cc3)cn(C)c2c1 (centres undefined)	-1.7
O=C(CSC(=S)N1CCCC1)c1ccccc1	0.0
Cc1cccc(C(=O)Nc2onc(C)c2C#N)c1	4.9
CCOC(=O)c1cc(-c2ccccc2)n(CC(=O)NC(C)(C)C)c1C	1.0
CCOC(=O)c1cc(-c2ccccc2)n(CC(=O)O)c1C	10.7*	HuH7 TTR inh=-15.0;TTR up confirm=0.3
CN1OC[C@@H]2CN(Cc3ccc(Cl)cc3)[C@H](c3ccc(-n4ccnc4)cc3)C[C@@H]21	1.1
Cc1ccc(Cl)cc1NC(=O)C1CCCN1S(=O)(=O)c1ccc(-c2ccc(=O)[nH]n2)s1 (centres undefined)	-2.9
C#CCNC(=O)C[C@H]1C[C@@]2(C(=O)OC)C(=C[C@H](C3CCCC3)O[C@@H]2C)N(Cc2ccc(Cl)cc2Cl)C1=O	0.2
COCCN(CC(=O)NCC1CCCO1)C(=O)CCC(=O)Nc1cc(C)ccn1 (centres undefined)	-0.1
COc1ccc([N+](=O)[O-])cc1NC(=O)c1ccco1	5.7
Cc1ccc(S(=O)(=O)N(C)C[C@@H]2Oc3ccc(NC(=O)Cn4cnnn4)cc3C(=O)N([C@@H](C)CO)C[C@H]2C)cc1	21.4*	HuH7 TTR inh=-12.2;TTR up confirm=-1.2
CC1=CC(=O)Nc2ccccc2S1	0.9
O=C(Nc1ccc(SC(F)(F)F)cc1)c1ccccn1	-2.1
CON(C)S(=O)(=O)c1cccc(C(=O)Oc2ccc(N(C)S(=O)(=O)c3ccccc3)cc2)c1	-1.2
Clc1cc(Cl)cc(CNC2CCC23CCCCC3)c1 (centres undefined)	1.1
CCOC(=O)c1c(-c2ccccc2)oc2ccc(O)c(CN3CCOCC3)c12	-3.9
O=C(CSc1nnc(CNC(=O)c2ccccc2)o1)Nc1ccc2c(c1)OCO2	0.1
SMILES	TTR transcr act	others
CC1(C)CC(=O)C(C=NCCN2CCN(C(=O)CCl)CC2)=C(O)C1	11.8*	HuH7 TTR inh=1.9;TTR up confirm=-1.6
CC1CN(Cc2ccccc2)c2nc3c(c(=O)n(CC(N)=O)c(=O)n3C)n2C1 (centres undefined)	13.1*	HuH7 TTR inh=19.4*;TTR up confirm=-0.6
CCC(c1nnnn1Cc1cccs1)N1CCN(C2CCCC2)CC1 (centres undefined)	-0.5
CCOC(=O)C1(Cc2ccc(OC)cc2)CCN(C(=O)c2cncs2)CC1	9.7*	HuH7 TTR inh=-2.4;TTR up confirm=-0.2
CN(CC(=O)Nc1ccc(F)cc1)C(=O)c1ccc(OCc2cn3ccccc3n2)cc1	6.0
O=C(CSc1cccc[n+]1[O-])Nc1ccc(Cl)cc1F	11.1*	HuH7 TTR inh=-10.0;TTR up confirm=0.5
COc1ccc(/C(C)=N/NC(=O)Cc2c(C)nc(C)[nH]c2=O)cc1	1.8
O=C(NCc1ccco1)/C(=C\c1ccco1)NC(=O)c1ccco1	0.1
COc1ccc(-c2nc3cc(C)c(Br)c(C)n3c2CC2CCCCC2)cc1OC	2.3
O=S1(=O)CCSC[C@@H](CN2CCOCC2)N1	0.2
O=C1CCCc2c1cc(C(=O)O)c(=O)n2-c1ccccc1	1.5
O=C(Nc1ccc(-c2cnco2)cc1)c1ccccc1	14.2*	HuH7 TTR inh=-17.9;TTR up confirm=-0.2
CCOC(=O)c1ccc(N=Nc2c(C)[nH]n(-c3ccccc3)c2=O)cc1	0.4
Cc1cccc(NC(c2ccc(O)cc2)c2ccc3ccc(C)nc3c2O)n1 (centres undefined)	15.1*	HuH7 TTR inh=20.1*;TTR up confirm=-0.4
CC(C)(C)c1ccc(C(=O)Nc2cc(Cl)ccc2-c2nn[nH]n2)cc1	-2.9
CC1CCN(c2c(NCC3CCC(C(=O)NCCc4ccccc4)CC3)c(=O)c2=O)CC1 (centres undefined)	8.9
O=C1CCC[C@H]2Cc3nc4cc5c(cc4cc3C[C@]23CCCN13)OCO5	2.8
Cc1nc2ccccn2c1P(=O)(c1ccccc1)c1ccccc1	1.0
NC(=O)c1nc(-c2ccccc2)c(-c2ccccc2)[nH]c1=O	-1.5
COc1ccc(C(=O)C2CCN(c3ncnc4sccc34)CC2)cc1	-3.9
CCOC(=O)c1cc(C(=O)NN)c(C)nc1C	-1.5
C[C@H]1[C@@H](OC(=O)NCCc2ccccc2)CC[C@@]23CCCN2C(=O)CCC[C@@H]13	3.1
CC(C)NCCOCCOc1ccccc1F	11.1*	HuH7 TTR inh=-8.9;TTR up confirm=0.8
COc1ccc(C=NNC(=O)CCCC(=O)NN=Cc2ccc(OC)c(OC)c2)cc1OC	-0.2
Cc1ccc(C)c(N(CC(=O)NC2CCCC2)C(=O)CCC(=O)Nc2cc(C)on2)c1	2.6
SMILES	TTR transcr act	others
O=C(NC1CCCc2c1cnn2-c1ccc(F)cc1F)c1ccccc1 (centres undefined)	-2.2
Cc1ccc(NC(=O)C2CCCCC2C(=O)O)cc1C (centres undefined)	0.9
O=C1CCC[C@H]2C[C@H](NCc3ccc(Cl)cc3)CC[C@]23CCCN13	-0.4
Cc1ccc(-c2[nH]c(-c3ccc(C(=O)O)cc3)nc2-c2ccccc2)cc1	12.5*	HuH7 TTR inh=1.9;TTR up confirm=-0.6
CC1Nc2nc(NC(=O)C(C)(C)C)[nH]c(=O)c2N(C)C1C (centres undefined)	0.3
CSCCC(NC(=O)C1CCC(C)CC1)C(=O)O (centres undefined)	57.5*	HuH7 TTR inh=7.0;TTR up confirm=2.9
O=C(NCCCNC(=O)c1cccs1)c1cccs1	-2.1
O=C(CSc1nc2ncc(Cl)cc2[nH]1)NCC(=O)Nc1ccc(F)c(F)c1F	10.6*	HuH7 TTR inh=-11.1;TTR up confirm=0.1
C=CCc1cc(C)ccc1OCCOCCN1CCN(C)CC1	2.6
CCc1noc(C)c1C(=O)Nc1cc(S(=O)(=O)N2CCCCC2)ccc1N(C)C	11.0*	HuH7 TTR inh=-13.4;TTR up confirm=0.3
Cc1cc(C(=O)O)c(C)n1Cc1ccncc1	-0.7
CCCCOc1ncnc2c1[nH]c1ccc(OC)cc12	3.1
COC(=O)Cn1c2ccccc2c(=O)n1C(C)C	0.5
Cc1ccc(F)cc1CNC(=O)C1CCC(=O)N(CCc2ccccc2)C1 (centres undefined)	-0.1
COc1ccc(-c2n[nH]c(=S)n2Cc2ccccc2)cc1OC	1.8
S=c1[nH]nc(-c2ccccc2)n1Cc1ccccc1	6.4
Cn1cnc([N+](=O)[O-])c1Sc1ncnc2nc[nH]c12	2.0
O=C(NNc1ccc([N+](=O)[O-])cc1)C12CC3CC(CC(C3)C1)C2	5.9
